Source: PubChem BioAssay
ROC1-CUL1 inh = inhibitors of human ROC1-CUL1 ubiquitin ligase activity. E3 ubiquitin-protein ligase RBX1 (Homo sapiens) + Cullin-1 (Homo sapiens), P62877+Q13616. in vitro K48 di-Ub FRET, acceptor:donor ratio, 45 min. inhibition, % at 10 µM. hit rate 0.6% among 140,000. AID 1347404, 2020; in the data active = inhibition above about 25%
* = called active by the depositor. Only a selection was taken, and hits are over-represented in it overall.

SMILES	ROC1-CUL1 inh
O=C1CC(N2CCN(c3ccc(F)cc3)CC2)=NC(=O)N1c1ccc(Br)cc1	-3.6
CCOC(=O)N1CCN(Cc2nc(NC3CCCCC3)c3ccccc3n2)CC1	-4.2
CNCc1cc(Br)ccc1OC	2.7
O=C(c1ccc2ccccc2c1)C1CCCN(C(=O)CCN2CCCC2=O)C1 (stereo not given)	-5.3
COc1ccc(/C=C2\CCC/C(=C\c3ccc(OC)c(OC)c3)C2=O)cc1OC	-4.0
O=C1OC(c2ccc3ccccc3c2)=N/C1=C/c1ccc(-c2cc(Cl)ccc2Cl)o1	4.0
Cc1nc2ccccc2nc1Sc1ccccc1	-2.4
O=C(NC1(C(Cl)(Cl)Cl)Oc2cc(Cl)c(Cl)cc2O1)Sc1ccccc1	49.4*
COc1cc(C=C2C(=O)NC(=S)NC2=O)c(Cl)cc1O	1.0
O=C(O)CN1C(=O)/C(=C\c2ccccc2Sc2ccc(Cl)cc2)SC1=S	103.1*
COc1ccc(-c2cnnc(NCC3CCOCC3)n2)cc1F	-4.8
Cc1ccc2oc3ccccc3c(=O)c2c1	-4.5
CCN1C2C3N(CC)C4C1N(C(C)=O)C(C(N2C(C)=O)N3C(C)=O)N4C(C)=O	8.3
Cc1ccc(N2C(=O)CSC23C(=O)Nc2ccc(C)cc23)cc1 (stereo not given)	94.3*
O=C1C(=O)N(c2nccs2)C(c2ccc(Cl)cc2)C1C(=O)c1ccccc1 (stereo not given)	63.6*
FC(F)(F)c1ccc2nc(-c3ccc(Br)cc3)cn2c1	-1.6
Cc1c(-c2ccc(O)c(O)c2)oc2ccccc2c1=O	92.8*
Cc1cc(-c2ccccc2)c2c(n1)CC(C)(C)C/C2=N\O	8.4
CC(=O)Oc1cccc(/C=C2/C(=O)NN(c3cccc(Cl)c3)C2=O)c1	25.6*
CCOC(=O)C1=C(c2ccccc2)N=c2s/c(=C\c3ccc([N+](=O)[O-])o3)c(=O)n2C1c1cccc(OC)c1 (stereo not given)	-4.5
CCOc1cc2c(cc1OCC)C(c1ccccc1OC)CC(=O)N2 (stereo not given)	9.8
O=C(C(c1ccccc1)c1ccccc1)N1CC[C@@H](N2CCC(O)CC2)[C@H](O)C1	10.9
CCCCCCOc1cc(/C=C/C(=O)O)c(OCCCCCC)cc1/C=C/C(=O)O	89.4*
CC(C)(C)CC(=O)Nc1sc2c(c1C#N)CCCCC2	-10.5
C=CCOc1ccccc1NC(=O)c1ccccc1OCC	-5.0
SMILES	ROC1-CUL1 inh
CSc1c(C#N)c(N)nc2c(N=Nc3ccc(S(N)(=O)=O)cc3)c(N)nn12	84.4*
Cc1sc2[nH]c(=O)n(-c3ccc(Cl)c(Cl)c3)c(=O)c2c1C	8.2
Cc1cc(CN2CC[C@@H](N3CCOCC3)[C@H](O)C2)oc1C	-5.9
O=C(N/N=C/c1cccc(Cl)c1Cl)c1ccc(Br)cc1	-0.2
COC(=O)c1ccc(C(=O)Nc2cc(Cl)ccc2Cl)cc1NC(=O)c1ccccc1I	-4.2
CC1CCN(S(=O)(=O)c2ccc(NC(=O)C(C)(C)C)cc2)CC1	0.8
COC(=O)c1cccc(-c2ccc(/C=C3\C(=O)N(c4cccc(C(=O)O)c4)N=C3C(F)(F)F)o2)c1	95.2*
c1ccc(Nc2nc(Nc3ccccc3)nc(-n3cccn3)n2)cc1	4.8
O=C1/C(=C\c2ccccc2)CCC/C1=C\c1ccccc1	-1.0
N#CC1C(=N)Oc2n[nH]c(-c3ccccc3)c2C1c1ccccc1Cl (stereo not given)	12.9
CC(=O)C1=C(c2ccc(Cl)cc2)OC(=O)CC1=O	1.7
CCOC(=O)CNC(=S)Nc1sc2c(c1C(=O)OCC)CCN(C(=O)OCC)C2	-6.6
COc1ccc(C2=C(C#N)C(=S)N=C(c3ccccc3)C2)cc1	-5.9
CCCCCCCCCCCCCCCC[n+]1ccc(/C=C/c2ccc(N(C)C)cc2)cc1	28.7*
N#CC(C#N)=C/C=C(/Cl)c1ccccc1	10.5
COCCN(CC1CCN(Cc2ccccc2OC)CC1)C(=O)C1CCCO1 (stereo not given)	9.1
CC(=O)c1ccc(OCC(=O)N2CCc3c(cnc(C)c3CNC(=O)Cc3cccs3)C2)cc1	-9.1
C=CCN1C(=O)/C(=C/c2ccc(Cl)cc2Cl)NC1=S	2.3
O=C(Nc1ccc(F)cc1)N1CCN(Cc2cccc(Cl)c2)CC1	-4.6
N#CC1C(=N)C(C#N)(C#N)[C@H](c2ccc(F)cc2F)[C@H]2CN(C(=O)OCc3ccccc3)CC=C12 (stereo not given in full)	-1.9
Nc1c(C(=O)Nc2ccc(F)c(F)c2)sc2nc(-c3ccc(F)cc3)ccc12	-4.4
CC(C)Oc1ccc(CC2=NC(=S)NC2=O)cc1	3.6
